Laboratory results reported in PubChem BioAssay AID1159554 (Broad Institute, 2015).
Hit rate of the full screen: of about 94,000 compounds, about 2,100 (2.2%) were called active. The list comes from a sample in which actives are over-represented; it also holds similar structures and randomly drawn compounds. A number with no mark means an inactive call. No stated cut-off is given here; in the data, active means activity change below about -80%; inconclusive means no clear call, values can overlap the other calls; inactive means above that.

assay: P. falciparum Dd2 growth inhibitors, primary screen, SYBR Green fluorescence, single dose replicates (AID 1159554); conditions: 72 h, at 10 µM, active compounds read low

Row | SMILES | activity change
1 | O=C(C1CCCC1)N1[C@H](CO)[C@H]2c3ccccc3N(S(=O)(=O)c3ccccc3)C[C@H]21 | -20%
2 | CCCNC(=O)N1CC2(CCN(Cc3ccc(F)cc3)CC2)c2c([nH]c3cc(OC)ccc23)[C@@H]1CO | -77.7%
3 | C[C@H](CO)N1C[C@H](C)[C@@H](CN(C)C(=O)C2CC2)Oc2cc(C#CC3CC3)ccc2S1(=O)=O | -9.49%
4 | C[C@@H]1CN([C@@H](C)CO)C(=O)c2cc(NC(=O)CCCN(C)C)ccc2O[C@@H](C)CCCCO[C@H]1CN(C)C(=O)Nc1cccc2ccccc12 | -85.2% (active)
5 | C[C@@H]1CN([C@@H](C)CO)C(=O)c2cc(NC(=O)Cc3ccccc3)ccc2O[C@@H](C)CCCCO[C@H]1CN(C)C(=O)Nc1cccc2ccccc12 | -86.1% (active)
6 | Cc1cc(C(=O)Nc2cccc3c2O[C@@H](CN(C)Cc2ccncc2)[C@@H](C)CN([C@@H](C)CO)C3=O)n(C)n1 | 6.17%
7 | C[C@@H]1CN([C@H](C)CO)C(=O)Cc2cc(NC(=O)Nc3ccc4c(c3)OCO4)ccc2O[C@@H]1CN(C)Cc1ccc(C(=O)Nc2ccccc2N)cc1 | -76.5%
8 | COc1cccc(CNC(=O)C[C@@H]2CC[C@@H]3[C@H](COc4ccc(NC(C)=O)cc4C(=O)N3C)O2)c1 | -0.731%
9 | COc1ccc(C#Cc2cnc3c(c2)C(=O)N([C@H](C)CO)C[C@@H](C)[C@@H](CN(C)C(=O)CN(C)C)O3)cc1 | -58.5%
10 | Cc1nc(N2[C@H](CO)[C@H](c3ccccc3)[C@H]2CNCC2CCC2)sc1C | -89.7% (active)
11 | Cc1ccc(S(=O)(=O)Nc2ccc3c(c2)C(=O)N([C@H](C)CO)C[C@H](C)[C@@H](CN(C)C(=O)Nc2ccc4c(c2)OCO4)OCCCC[C@@H](C)O3)cc1 | -34.5%
12 | Cc1ccc(S(=O)(=O)N(C)C[C@H]2OCCCC[C@@H](C)Oc3ccc(NC(=O)Nc4ccc(F)cc4)cc3C(=O)N([C@@H](C)CO)C[C@H]2C)cc1 | -68.1%
13 | C[C@@H]1CCCCO[C@H](CN(C)S(C)(=O)=O)[C@@H](C)CN([C@H](C)CO)C(=O)c2cc(NC(=O)Nc3ccc4c(c3)OCO4)ccc2O1 | 25.2%
14 | COc1ccc2c3c(n(C)c2c1)[C@H](CO)N(C(=O)CC1CC1)CC31CCN(Cc2nccs2)CC1 | -91.8% (active)
15 | CCNC(=O)[C@H]1[C@H](CO)[C@H]2Cn3c(ccc(C4=CCCC4)c3=O)[C@@H]1N2S(=O)(=O)c1cn(C)cn1 | 21.7%
16 | CO[C@H]1CN(C)C(=O)c2cc(NC(=O)Nc3ccc4c(c3)OCO4)ccc2OC[C@@H](C)NC[C@@H]1C | -43.8%

Row | SMILES | activity change
17 | O=C(Nc1cccc(Cl)c1)N[C@@H]1CC[C@@H](CCNC(=O)C2CCOCC2)O[C@@H]1CO | -0.665%
18 | C/C=C/c1ccc([C@@H]2[C@H](CO)N(CC3CCCC3)C23CN(C(=O)CC)C3)cc1 | -53.8%
19 | CCC(=O)N1CCC2(CC1)CN(Cc1cccc(Cl)c1)[C@@H](CO)c1c2c2ccc(OC)cc2n1C | -75.9%
20 | COc1ccc2c3c([nH]c2c1)[C@H](CO)N(Cc1cccc(F)c1)CC31CCN(CC2CC2)CC1 | -83.2% (active)
21 | COc1cccc(CN2CC3(CN(Cc4ccccn4)C3)c3c([nH]c4cc(OC)ccc34)[C@@H]2CO)c1 | -87.9% (active)
22 | C[C@H]1CN([C@@H](C)CO)S(=O)(=O)c2ccc(C#CCN(C)C)cc2O[C@H]1CN(C)C(=O)c1ccccc1F | -28.9%
23 | COc1ccc2c3c([nH]c2c1)[C@@H](CO)N(C(=O)CC1CC1)CC31CCN(Cc2cccnc2)CC1 | -7.62%
24 | Cc1ccccc1S(=O)(=O)N1CC(=O)N2[C@H](CO)[C@@H](c3ccc(C#Cc4ccccc4)cc3)[C@H]2C1 | -22.9%
25 | C[C@H]1CN([C@@H](C)CO)C(=O)c2cc(/C=C/c3ccccc3)cnc2O[C@@H]1CN(C)C(=O)NC1CCCCC1 | -82.8% (active)
26 | C[C@@H]1CN([C@@H](C)CO)C(=O)c2cccc(NC(=O)Nc3cccc4ccccc34)c2O[C@H]1CN(C)S(=O)(=O)c1ccccc1 | -19.1%
27 | CCCNC(=O)C[C@H]1CC[C@@H]2[C@H](COc3ccc(NC(=O)c4ccc(OC)cc4)cc3C(=O)N2C)O1 | -22.5%
28 | COCCNC(=O)C[C@@H]1C[C@@H]2c3cc(NS(=O)(=O)c4ccccc4)ccc3O[C@@H]2[C@H](CO)O1 | 18.7%
29 | CCS(=O)(=O)Nc1ccc2c(c1)C(=O)N(C)[C@@H]1CC[C@H](CC(=O)N3CCCCC3)O[C@@H]1CO2 | 6.13%
30 | CC(C)(C)[S@@](=O)N1Cc2cc(C(=O)N3CCCCC3)nc(-c3cccc(-c4cccc(C#N)c4)c3)c2[C@H]1CCO | -13.7%
31 | Cn1cnc(CCNC(=O)C[C@H]2CC[C@@H]3[C@H](COC[C@H](O)CN3C(=O)C3CC3)O2)c1 | -3%
